Compound activity deposited in PubChem BioAssay by The Scripps Research Institute Molecular Screening Center.
The sample as a whole holds a higher share of hits than the screen did.
TTR transcr act = TTR transcription activators in neuroblastoma reporter cells, primary screen, cell-based, luminescence, SH-SY5Y, TTR promoter Gaussia luciferase; 100% = recombinant luciferase protein wells; activation, % at 16.7 µM; actives 1.3% (n = 92,000);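 active = activation above the mean of all tested compounds plus 3 SD, cut at about 9.5% in these data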;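 also: cells exposed to compounds for one day before reading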
HuH7 TTR inh = TTR promoter reporter inhibitors in hepatoma cells, counter-screen for TTR transcription activator project, cell-based, luminescence, HuH7 hepatoma; shares compounds with TTR transcr act; HuH7 TTR promoter-Gaussia luciferase reporter; inhibition, % at 16.7 µM; actives 4% (n = 1,100); AID 1117279, 2014;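 active = average inhibition above the solvent-only control wells' mean plus 3 SD, cut at about 15% in these data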;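 also: inhibitors lower well luminescence so higher value means more inhibition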
TTR up confirm = TTR transcription activators, retest, confirmation, cell-based, luminescence, SH-SY5Y, triplicate; AID 1117280, 2014; 1,100 tested, under 10 active; SHSY5Y TTR promoter Gaussia luciferase; 100% = purified Lucia enzyme wells, no cells; activation, % at 16.7 µM; shares compounds with TTR transcr act;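 active = mean activation above a set limit taken from the earlier primary screen, cut at about 11% in these data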
Of the large screens only hits and unclear results are named; the others gave an inactive call (follow-up assays come after a bar, where shown).

O=C1CC[C@@]2(O)[C@H]3Cc4ccc(O)c5c4[C@@]2(CCN3CC2CC2)C1O5 (some centres undefined)	none
NC(Cc1ccccc1)[P+](=O)O (centres undefined)	none
O=CC(Cl)P(=O)(N1CCOCC1)N1CCOCC1 (centres undefined)	none
O=C(O)c1cc2ccccc2n1C1CCN(Cc2ccccc2)CC1	none
O=S(=O)(c1ccc(Cl)cc1)N1Cc2cc(Br)ccc2-n2nncc2C1	none
COc1cccc(C(=O)C2CCCN(Cc3cccc(C)n3)C2)c1 (centres undefined)	none
NC(Cc1ccccc1Cl)c1nn[nH]n1 (centres undefined)	none
CN(C)CC1CSCCC1(O)c1ccccc1Cl (centres undefined)	none
CO[C@H]([C@H](C)/C=C/N(C)C=O)[C@@H](C)C(=O)CC[C@H](C)[C@H](O)[C@H](C)[C@H]1OC(=O)/C=C/C(C)=C/[C@H](O)[C@H](OC)C[C@@H]2C=CC[C@@H](C[C@H](OC)[C@@H](CO)[C@@H](OC)C[C@@H](OC)[C@@H]1C)O2	none
Cc1ccc(-n2c(O)c(/C=N/N3CCOCC3)c(=O)[nH]c2=S)cc1	TTR transcr act 10.0 | HuH7 TTR inh inactive | TTR up confirm inactive
COc1ccccc1-n1c(O)c(/C=N/NC(=S)Nc2ccccc2)c(=O)[nH]c1=S	TTR transcr act 13.5 | HuH7 TTR inh inactive | TTR up confirm inactive
COC(=O)C1C(c2ccc(F)cc2)CC2CCC1N2C (centres undefined)	none
CC=C(CC)C1(CCC)C(=O)NC(=S)NC1=O	none
O=c1[nH]c2ccccc2n1C1CCN(C(CCc2ccccc2)c2nnnn2-c2ccc3c(c2)OCCO3)CC1 (centres undefined)	none
O=P(Oc1ccccc1)(N1CCOCC1)N1CCOCC1	none
COc1ccc(/C=C/C=C2C(=O)NC(=S)NC2=O)cc1	none
CC1c2ccccc2-n2nncc2CN1CC1CCCCC1 (centres undefined)	none
O=C(Cc1ccccc1)N1CCN(CCCc2ccccc2)CC1	none
CCN1CCN(c2nc([N+](=O)[O-])nn2C)CC1	TTR transcr act 14.2 | HuH7 TTR inh inactive | TTR up confirm inactive
CN1CCN(c2nc([N+](=O)[O-])nn2C)CC1	none
Brc1ccc2c(c1)CN(CC1CCCCC1)Cc1cnnn1-2	TTR transcr act 26.8 | HuH7 TTR inh inactive | TTR up confirm inactive
O=C1NCN(c2ccccc2)C12CCN(C(c1ccccc1OC(F)(F)F)c1nnnn1-c1ccc3c(c1)OCCO3)CC2 (centres undefined)	none
COc1ccc(-c2ccc3c(c2)CN(C(=O)CCc2ccccc2)Cc2cnnn2-3)cc1	none
O=C(Cc1ccc(Br)cc1)N1CCN(Cc2ccccc2)CC1	TTR transcr act 11.4
COc1cccc(C(=O)C2CCCN(Cc3ccc(F)cc3)C2)c1 (centres undefined)	none
CNC1(c2ccccc2Cl)CCCCC1=O (centres undefined)	TTR transcr act 15.6 | HuH7 TTR inh inactive | TTR up confirm inactive
CCn1c(O)c(/C=N/NC(=O)c2ccccc2)c(=O)[nH]c1=S	none
CCC12CCN(CC3(O)CC3)C(Cc3ccc(O)cc31)C2(C)C (centres undefined)	none
COc1ccc(Cn2c(O)c(/C=N/NC(=O)c3ccccc3)c(=O)[nH]c2=O)cc1	none
O=P(/C(=N/O)N1CCOCC1)(N1CCOCC1)N1CCOCC1	TTR transcr act 12.3 | HuH7 TTR inh inactive | TTR up confirm inactive
COc1cccc(C(=O)C2CCCN(Cc3cnn(C(C)C)c3)C2)c1 (centres undefined)	TTR transcr act 10.6 | HuH7 TTR inh inactive | TTR up confirm inactive
CCc1cc(OC)c(CCN)cc1OC	none
Clc1ccc([C@H]2CC3CCC2N3)cn1 (some centres undefined)	none
O=C(NC(Cc1ccccc1)P(=O)(O)Oc1ccccc1)OCc1ccccc1 (centres undefined)	none
CCn1c(O)c(/C=N/N2CCOCC2)c(=O)n(CC)c1=S	none
CN1C(=O)[C@@]23C[C@]4(c5c[nH]c6ccccc56)c5ccccc5N(S(=O)(=O)c5ccccc5)[C@@H]4N2C(=O)[C@@H]1SS3	none
CC[C@H](C)[C@@H]1OC(=O)[C@H](C(C)C)N(C)C(=O)[C@H](C(C)C)NC(=O)[C@@H](C)[C@@H](CCCC#CBr)OC(=O)[C@H](C(C)C)N(C)C(=O)C2CCCN2C1=O (some centres undefined)	none
Cc1ccc(CC(=O)N2CCN(Cc3ccccc3)CC2)cc1	none
O=c1[nH]c(=S)n(-c2ccc(Cl)cc2)c(O)c1C=Nc1ccc(N2CCOCC2)cc1	none
COP(=O)(C(=O)Nc1ccccc1)C(CC(C)C)NC(=O)OCc1ccccc1 (centres undefined)	none
